Assay results from PubChem BioAssay (NCATS).
Values without a mark were called inactive. Results filed as inconclusive are left out. Entries that show only a call come without a potency. Active and inactive are the calls of the source. The call rests on the fitted dose curve; in most records, active means well fitted curve in the direction sought with a large enough effect; inconclusive means small, poorly fitted or top-dose-only effect, or another doubt; inactive means no such curve, though single readings can be large; an effect the other way counts as inactive or inconclusive.

Key:
[1] = molecular target: Glutathione peroxidase 1 (Homo sapiens) (UniProt P07203); assay: Primary qHTS Assay for Inhibitors of Recombinant Selenoprotein Glutathione Peroxidase 1 (GPX1) (AID 1845191); further: nearly all actives have a fitted effect of over 65% in size
How it was run: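 Recombinant GPX1 (10 nM final) was preincubated with compound for 30 min at room temperature, then reacted with 1 mM GSH, 0.5 mM CHP, 0.5 mM NADPH and 100 nM glutathione reductase; NADPH fluorescence (340/450 nm) was read at 0 and 15 min.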

[2] = molecular target: Phospholipid hydroperoxide glutathione peroxidase GPX4 (Homo sapiens) (UniProt P36969); assay: Primary qHTS Assay for Inhibitors of Recombinant Selenoprotein Glutathione Peroxidase 4 (GPX4) (AID 1845192); further: nearly all actives have a fitted effect of over 65% in size; on activity change, negative = inhibition: series mostly up to about 50 µM
How it was run: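 GR-coupled readout: 100 nM GR, 1 mM GSH, 0.5 mM NADPH; NADPH fluorescence (ex 340/em 450 nm) read at t=0 and after 15 min RT. GPX4 200 nM, preincubated 30 min with compound; substrate 0.5 mM CHP.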

[3] = molecular target: Luciferin 4-monooxygenase (Photinus pyralis) (UniProt P08659); assay: Primary firefly luciferase (FLuc) qHTS assay for identification of artifact compounds. (AID 1845220); further: nearly all actives have a fitted effect of over 60% in size; on activity change, negative = inhibition: series mostly up to about 54 µM
How it was run: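 qHTS, 15 min compound preincubation with substrate (10 uM luciferin, 10 uM ATP) at RT, then 10 nM FLuc; 5 min; luminescence; % inhibition vs no-enzyme/DMSO controls, 4-parameter Hill fit.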

[4] = test system: Nanoluciferase (engineered Oplophorus gracilirostris luciferase); assay: Primary Nanoluciferase (NLuc) qHTS assay for identification of artifact compounds. (AID 1845222); further: potency means the concentration at half of the fitted maximal effect; on activity, negative = inhibition: series mostly up to about 54 µM
How it was run: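 Luminescence read-out of secreted NLuc in S16 cell conditioned medium (1:55); compounds tested with 15 min RT preincubation, then Nano-Glo substrate 1:100, 5 min. % inhibition vs no-enzyme and DMSO controls, 4-parameter Hill fit.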

[5] = Primary fluorescence-based thiol-reactive (MSTI) qHTS assay for identification of artifact compounds. (AID 1845221); further: nearly all actives have a fitted effect of over 65% in size; further: potency means the concentration at half of the fitted maximal effect
How it was run: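 Curve-fitted percent inhibition (4-parameter Hill) derived from fluorescence, Ex 525/Em 598 nm, scaled with Acetyl-MSTI and MSTI; 1 h incubation at room temperature.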

Sequence of Glutathione peroxidase 1 (Homo sapiens) (P07203 whole entry, looked up): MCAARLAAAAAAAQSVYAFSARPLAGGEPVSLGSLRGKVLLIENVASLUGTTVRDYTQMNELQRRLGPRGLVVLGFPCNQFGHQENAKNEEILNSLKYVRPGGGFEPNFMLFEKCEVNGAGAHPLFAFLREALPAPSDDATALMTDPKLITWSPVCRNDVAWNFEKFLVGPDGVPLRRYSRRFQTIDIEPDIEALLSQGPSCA
Sequence of Phospholipid hydroperoxide glutathione peroxidase GPX4 (Homo sapiens) (P36969 whole entry, looked up): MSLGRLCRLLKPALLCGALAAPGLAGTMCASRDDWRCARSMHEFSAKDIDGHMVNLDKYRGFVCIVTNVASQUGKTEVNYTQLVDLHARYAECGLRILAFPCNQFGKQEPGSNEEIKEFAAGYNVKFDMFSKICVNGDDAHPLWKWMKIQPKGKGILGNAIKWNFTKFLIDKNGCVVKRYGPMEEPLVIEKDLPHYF

| SMILES | Potency [1] | Potency [2] | Potency [3] | Potency [4] | activity change, negative = inhibition [3] | activity, negative = inhibition [4] | Potency [5] |
| --- | --- | --- | --- | --- | --- | --- | --- |
| CN1CCN(C2=Nc3ccccc3Nc3ccc(O)cc32)CC1 | inactive | inactive | inactive | inactive |  |  |  |
| CC1=C(CO)C2(C)CCCC(C)(C)C2C(O)C1O (stereo unspecified) | inactive | inactive | inactive | inactive |  |  |  |
| CC1(O)CCC2C(C3C1CCC3(C)O)C2(C)C (stereo unspecified) | inactive | inactive | inactive | inactive |  |  |  |
| C/C=C1/[C@H](O[C@@H]2O[C@H](CO)[C@@H](O)[C@H](O)[C@H]2O)OC=C(C(=O)OC)[C@H]1CC(=O)OCCc1ccc(OC(=O)C[C@@H]2C(C(=O)OC)=CO[C@@H](O[C@@H]3O[C@H](CO)[C@@H](O)[C@H](O)[C@H]3O)/C2=C/C)cc1 | inactive | inactive |  |  | 2.52% [at 11.6 µM] | 2.4% [at 11.6 µM] |  |
| C/C=C(\C)C1C(C)=CC2CCC(OS(=O)(=O)O)C(C)C2C1/C=C/C=C/C(=O)O (stereo unspecified) | inactive | inactive | inactive | inactive |  |  |  |
| C=C1C(OC(C)=O)CCC2(C)CCC(C(C)(C)O)CC12 (stereo unspecified) | inactive | inactive | inactive | inactive |  |  |  |
| COc1cc([C@@H](O[C@@H]2O[C@H](CO)[C@@H](O)[C@H](O)[C@H]2O)[C@@H]2CO[C@H](c3ccc(O)c(OC)c3)[C@H]2CO)ccc1O | inactive | inactive | inactive | inactive |  |  |  |
| NC1(c2ccc(NC(=O)c3ccnc(-c4cc(C(=O)O)ccn4)c3)cc2)CC1 | inactive | inactive | inactive | inactive |  |  |  |
| CC(C)c1ccc2c(c1)C(O)CC1C(C)(CO)CCCC21C (stereo unspecified) | inactive | inactive | inactive | inactive |  |  |  |
| C/C(CO)=C1/CCC23COC(C2)C(O)(C(=O)O)CCC13 (stereo unspecified) | inactive | inactive | inactive | inactive |  |  |  |
| COc1ccc(O[C@@H]2O[C@H](CO)[C@@H](O)[C@H](O)[C@H]2O)cc1OC | inactive | inactive | inactive | inactive |  |  |  |
| C[C@H](/C=C/[C@@]1(O)[C@H](C)CC(=O)CC1(C)C)O[C@@H]1O[C@H](CO[C@@H]2OC[C@@H](O)[C@H](O)[C@H]2O)[C@@H](O)[C@H](O)[C@H]1O | inactive | inactive | inactive | inactive |  |  |  |
| OC[C@@]1(O)CO[C@H](OC[C@H]2O[C@@H](OCCc3ccccc3)[C@H](O)[C@@H](O)[C@@H]2O)[C@@H]1O | inactive | inactive | inactive | inactive |  |  |  |
| CC1C2=CC(=O)OC2(O)CC2C1CCC1C(C)(C)CCC(O)C21C (stereo unspecified) | inactive | inactive | inactive | inactive |  |  |  |
| CC1(C(=O)O)CC[C@]2(C(=O)OC3OC(CO)C(O)C(O)C3O)CC[C@]3(C)C(=CCC4[C@@]5(C)CC[C@H](OC6OCC(O)C(O)C6OC6OC(CO)C(O)C(O)C6O)C(C)(C)C5CC[C@]43C)C2C1 (stereo partly specified) | inactive | inactive |  |  | 0.425% [at 11.6 µM] | 1.15% [at 11.6 µM] |  |
| O=C(C[C@@H]1C(C(=O)O)=CO[C@@H](O[C@@H]2O[C@H](CO)[C@@H](O)[C@H](O)[C@H]2O)/C1=C\CO)OCCc1ccc(O)c(O)c1 | inactive | inactive | inactive | inactive |  |  |  |
| O=C(O)Cc1cn([C@@H]2OC[C@@H](O[C@@H]3O[C@H](CO)[C@@H](O)[C@H](O)[C@H]3O)[C@H](O)[C@H]2O[C@@H]2O[C@H](CO)[C@@H](O)[C@H](O)[C@H]2O)c2ccccc12 | inactive | inactive | inactive | inactive |  |  |  |
| COc1cc(O)c(C(=O)O)c(CCc2ccccc2)c1 | inactive | inactive |  |  |  |  | inactive |
| CC1CCC2(C(=O)O)CCC3(C)C(=CCC4C5(C)CCC(O)C(C)(C(=O)O)C5CCC43C)C2C1(C)O (stereo unspecified) | inactive | inactive | inactive | inactive |  |  |  |
| Cc1c(Cc2ccc3ccccc3n2)c2cc(F)ccc2n1CC(=O)O | inactive | inactive | inactive | inactive |  |  |  |
| COc1c(-c2ccc(O)cc2)cc(OC)c2c1oc1cc(O)c(OC3OC(CO)C(O)C3O)cc12 (stereo unspecified) | inactive | inactive |  | inactive |  |  | 4.62 µM (active) |
| O=C(O)C1(c2ccc(-c3ccc(Cl)c(Cl)c3)c(F)c2)CC1 | inactive | inactive |  | 16.9 µM (active) |  |  | inactive |
| O=C(/C=C/c1ccc(O)cc1)OC[C@H]1O[C@@H](O/C(=C\c2ccccc2)C(=O)O)[C@H](O)[C@@H](O)[C@@H]1O | inactive | inactive |  | inactive |  |  | inactive |
